Bioassay records deposited in PubChem BioAssay by several laboratories.
HTR2A ag: mouse HTR2A agonism via beta-arrestin recruitment; P35363; 360,000 tested, 0.66% active; CHO-K1 mHTR2A beta-arrestin complementation, luminescence; percent of 30 µM serotonin response; activation, % at 7.6 µM;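 active = activation above a run cutoff, the mean activation of all tested compounds plus 3 SD, cut at about 14% in these data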
NOD2 RIPK2 PPI: blocks binding of human NOD2 to RIPK2; O43353; CHO BLA complementation NOD2-RIPK2, CCF4 ratio; inhibition, % at 4.98 µM; 360,000 tested, 0.38% active; in the data active = inhibition above about 21%
ABHD5 PLIN5 PPI: inhibitors of human ABHD5-perilipin-5 interaction | Q00G26+Q8WTS1 | Split G. princeps luciferase complementation, luminescence, 4 h | inhibition, % at 4 µM | 360,000 tested, 0.78% active | AID 602281;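 active = inhibition above the mean inhibition across every tested compound plus 3 SD, cut at about 22% in these data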
CRFBP-R2 block: antagonists of CRF-binding protein/CRF-R2 receptor complex; HEK293 CRF-R2/CRF-BP, CRF-induced calcium fluorescence; 350,000 tested, 0.59% active; inhibition, % at 11.8 µM;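 active = inhibition of the ligand-induced calcium signal above about 50% at the single tested concentration, limit read from the data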
TLR4-MyD88 BLA: inhibitors of human TLR4-MyD88 binding; HeLa CL3-4 TLR4/MyD88 BLA complementation, FRET ratio; inhibition, % at 8.4 µM; 200,000 tested, 0.18% active; O00206+Q99836; AID 861; in the data active = inhibition above about 25%
TLR9-MyD88 block: blocks human TLR9 binding to MyD88. Q9NR96+Q99836. AID 504734. CHO BLA complementation TLR9-MyD88, CCF4 FRET ratio. inhibition, % at 4.98 µM. 340,000 tested, 0.21% active;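 active = inhibition above the mean over all tested compounds plus 3 SD, cut at about 21% in these data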
MOR ag counter: activates human mu opioid receptor in HTR2A counterscreen | 2,300 tested, 5.3% active | U2OS OPRM1 beta-arrestin PathHunter, luminescence; DMSO 0%, DAMGO 9.3 µM 100% | activation, % at 9.3 µM | shares compounds with HTR2A ag | AID 624380;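 active = mean activation above the mean of DMSO-only wells plus 3 SD, cut at about 0.5% in these data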
m5-HT2A ag conf: mouse HTR2A agonism confirmed; CHO-K1 PathHunter beta-arrestin recruitment, luminescence; DMSO 0%, 30 µM serotonin 100%; activation, % at 7.6 µM; AID 624381; 2,300 tested, 19% active; shares compounds with HTR2A ag;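 active = mean activation across triplicates above the hit threshold derived in the original primary screen, cut at about 15% in these data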
Each line names hits and unclear results; the compound was inactive in the other large screens (follow-up assays come after a bar, where shown). In the library only some 2.4% were active in any assay of this set; here they are far more common.

COC(=O)c1ccc(/C=N/N2CCN(Cc3ccc(C)cc3C)CC2)cc1	HTR2A ag 18.2 | MOR ag counter inactive | m5-HT2A ag conf 15.3
CC(=O)C1=CCC(c2ccc(Cl)cc2)N(S(=O)(=O)c2ccc(C)cc2)C1 (stereo not given)	none (no result: CRFBP-R2 block, TLR4-MyD88 BLA, TLR9-MyD88 block)
O=C(C[C@H]1CC[C@H](NC(=O)Nc2ccccc2F)[C@@H](CO)O1)NCc1ccc(-c2ccccc2)cc1	none (no result: CRFBP-R2 block, TLR4-MyD88 BLA, TLR9-MyD88 block)
CCOc1ccc(-n2c(SCc3nc(-c4cccs4)no3)nnc2-c2ccncc2)cc1	HTR2A ag 29.4 | MOR ag counter inactive | m5-HT2A ag conf inactive
CCn1cnc2c1c(=O)n(CC(=O)Nc1cc(C)on1)c(=O)n2Cc1ccccc1	none
Cc1cccc(OCC(=O)Nc2nnc(S(=O)(=O)N3CCC(C)CC3)s2)c1	HTR2A ag 16.8 (no result: TLR4-MyD88 BLA) | MOR ag counter inactive | m5-HT2A ag conf inactive
COCCN(Cc1ccc(C)cc1)C(=O)[C@H]1O[C@@H](n2ccc(=O)[nH]c2=O)[C@H](O)[C@@H]1O	none (no result: CRFBP-R2 block, TLR4-MyD88 BLA, TLR9-MyD88 block)
CC(C)c1ccc(C(=O)NCCCN2CCOCC2)cc1	none (no result: TLR4-MyD88 BLA)
CC(C)=CC(=O)N1CC[C@@H](N2CCN(c3ccccc3F)CC2)[C@H](O)C1	HTR2A ag 17 (no result: TLR4-MyD88 BLA) | MOR ag counter inactive | m5-HT2A ag conf 43
Cc1cccc(C)c1-n1nnnc1C1(C)CCC(=O)N1CC(F)(F)F (stereo not given)	none (no result: CRFBP-R2 block, TLR4-MyD88 BLA, TLR9-MyD88 block)
COc1ccc2cc(C(C)C(=O)O)ccc2c1 (stereo not given)	none (no result: TLR4-MyD88 BLA)
CCCCCNC(=O)C(CCc1ccccc1)n1c(=O)c(-c2ccccc2)nc2ccccc21 (stereo not given)	none (no result: CRFBP-R2 block, TLR4-MyD88 BLA, TLR9-MyD88 block)
CC1(C(=O)NS(=O)(=O)c2ccc(Cl)cc2)CCN1C(=O)C1(c2ccc(Cl)cc2)CC1 (stereo not given)	HTR2A ag 15 (no result: CRFBP-R2 block, TLR4-MyD88 BLA, TLR9-MyD88 block) | MOR ag counter inactive | m5-HT2A ag conf inactive
Nc1ccn([C@@H]2O[C@H](C(=O)Nc3ccc(Oc4ccccc4)nc3)[C@@H](O)[C@H]2O)c(=O)n1	none (no result: CRFBP-R2 block, TLR4-MyD88 BLA, TLR9-MyD88 block)
O=C1CCC2c3[nH]c4ccccc4c3CCN12 (stereo not given)	none (no result: TLR4-MyD88 BLA)
Cc1ccc(C)c(N2CCN(S(=O)(=O)c3ccc4c(c3)CCN4C(=O)CCC(=O)O)CC2)c1	none
O=C(COC(=O)c1ccc(Br)cc1)NCc1ccccc1	none
Cc1c(NC(=O)C2CC(c3ccc(F)cc3)=NO2)c(=O)n(-c2ccccc2)n1C (stereo not given)	HTR2A ag 15 | MOR ag counter inactive | m5-HT2A ag conf inactive
COC1=CC(=O)OC(c2cccc(Cl)c2)C1 (stereo not given)	none (no result: CRFBP-R2 block, TLR4-MyD88 BLA, TLR9-MyD88 block)
Cc1nc2c(OCc3cccc(Cl)c3)cccn2c1N(C)Cc1cccs1	none (no result: CRFBP-R2 block, TLR4-MyD88 BLA, TLR9-MyD88 block)
CC(C)(C)OC(=O)NNC(=S)NC1CCCCC1	HTR2A ag 16.3 | MOR ag counter inactive | m5-HT2A ag conf inactive
O=C(NCCCc1ccccc1)c1cccc(S(=O)(=O)N2CCOCC2)c1	HTR2A ag 15 (no result: TLR4-MyD88 BLA) | MOR ag counter inactive | m5-HT2A ag conf inactive
CC1CCCN(c2ccc(C(=O)Nc3ccc4c(c3)OCO4)cc2[N+](=O)[O-])C1 (stereo not given)	HTR2A ag 38 | MOR ag counter inactive | m5-HT2A ag conf inactive
c1ccc(CCNc2cc(-c3ccc4ccccc4c3)nc3ccnn23)nc1	none (no result: CRFBP-R2 block, TLR4-MyD88 BLA, TLR9-MyD88 block)
CCCCc1cc(=O)oc2cc(OC(C)C(=O)NCc3ccccn3)c(Cl)cc12 (stereo not given)	HTR2A ag 17 (no result: TLR4-MyD88 BLA) | MOR ag counter inactive | m5-HT2A ag conf inactive
CCCC[C@@H]1CNC(=S)N1CCc1cccc(F)c1	HTR2A ag 15 | MOR ag counter inactive | m5-HT2A ag conf inactive
COc1ccccc1NS(=O)(=O)c1ccc(C)c(C(=O)NCC(c2cccs2)N2CCOCC2)c1 (stereo not given)	HTR2A ag 19 (no result: TLR4-MyD88 BLA) | MOR ag counter inactive | m5-HT2A ag conf inactive
COc1cc(-c2ccc3c(=O)c4ccccc4n(C)c3c2)cc(OC)c1OC	HTR2A ag 17.9 (no result: TLR4-MyD88 BLA) | MOR ag counter inactive | m5-HT2A ag conf inactive
CCCS(=O)(=O)NC(=O)C1(C)CCN(C(=O)c2ccc3ccccc3n2)C1 (stereo not given)	none (no result: CRFBP-R2 block, TLR4-MyD88 BLA, TLR9-MyD88 block)
Cn1c(=Nc2ccc(N3CCOCC3)cc2)ccc2ccccc21	none
CCN(CC)C(=O)CCNS(=O)(=O)c1ccc(C)cc1	HTR2A ag 15.2 | MOR ag counter inactive | m5-HT2A ag conf inactive
CCOC(=O)C1CCCN(C(=O)c2cccnc2Oc2ccccc2)CC1 (stereo not given)	none (no result: CRFBP-R2 block, TLR4-MyD88 BLA, TLR9-MyD88 block)
CC(C)n1c(=O)c2ccccc2n1S(C)(=O)=O	none (no result: CRFBP-R2 block, TLR4-MyD88 BLA, TLR9-MyD88 block)
CCCC(=O)Nc1ccc(Br)c(Cl)c1	none
O=C(Nc1ccccc1)OC[C@@H]1C=CS(=O)(=O)N1Cc1ccc(Br)cc1	none (no result: CRFBP-R2 block, TLR4-MyD88 BLA, TLR9-MyD88 block)
O=[N+]([O-])c1ccc(N2CCN(Cc3ccccc3)CC2)c2c1no[n+]2[O-]	none (no result: TLR4-MyD88 BLA)
CCNC(=O)C1(C)CCCN(C(=O)c2cc(-c3cccs3)oc2C)C1 (stereo not given)	none (no result: CRFBP-R2 block, TLR4-MyD88 BLA, TLR9-MyD88 block)
CCOc1ccccc1NC(=O)c1nc(S(=O)(=O)Cc2ccccc2)ncc1Cl	none (no result: TLR4-MyD88 BLA)
Cc1cc(C)c2nc(NNC(=O)c3ccc(S(=O)(=O)N4CC(C)CC(C)C4)cc3)sc2c1 (stereo not given)	HTR2A ag 62.0, ABHD5 PLIN5 PPI 29.0 | MOR ag counter inactive | m5-HT2A ag conf inactive
CSCCC(=O)N1CC[C@@H](N2CCN(c3ccccc3F)CC2)[C@H](O)C1	HTR2A ag 15 (no result: TLR4-MyD88 BLA) | MOR ag counter inactive | m5-HT2A ag conf 45
O=C1Nc2ccccc2-n2nnnc2C1N1CCc2ccccc2C1 (stereo not given)	none (no result: CRFBP-R2 block, TLR4-MyD88 BLA, TLR9-MyD88 block)
COc1cc(C(O)c2nc(-c3cccc(C(F)(F)F)c3)cs2)ccc1F (stereo not given)	none (no result: CRFBP-R2 block, TLR4-MyD88 BLA, TLR9-MyD88 block)
Nc1nc(N2CCN(Cc3ccccc3)CC2)n[nH]1	HTR2A ag 39 | MOR ag counter inactive | m5-HT2A ag conf 110
CC(=O)Oc1ccccc1Cn1c(C)c(C(=O)NCc2cccc([N+](=O)[O-])c2)sc1=O	none (no result: CRFBP-R2 block, TLR4-MyD88 BLA, TLR9-MyD88 block)
O=C(C1CCN(c2ncnc3c2nc2n3CCCCC2)CC1)N1CCN(c2cccc(Cl)c2)CC1	HTR2A ag 18.2 (no result: TLR4-MyD88 BLA) | MOR ag counter inactive | m5-HT2A ag conf inactive
COCCCN1C(=O)C(=O)/C(=C(/O)c2ccc(S(=O)(=O)N3CCOCC3)cc2)C1c1ccc(C)cc1 (stereo not given)	HTR2A ag 18.0 (no result: TLR4-MyD88 BLA) | MOR ag counter inactive | m5-HT2A ag conf inactive
CCCCc1cc(=O)oc2cc(OCC(=O)NCc3ccccn3)c(Cl)cc12	none (no result: TLR4-MyD88 BLA)
Cn1c(SCC(=O)NCC2CCCO2)nnc1-c1c[nH]c2ccccc12 (stereo not given)	HTR2A ag 37 | MOR ag counter inactive | m5-HT2A ag conf inactive
